Source: PubChem BioAssay (NCI)
About 79,000 compounds went through this panel and 15% of them were active in at least one assay; those are over-represented in the sample as a whole. Active and inactive are the calls of the source. No stated cut-off is given here; in the data, active means growth inhibition above about 70%; inactive means the rest.

Legend:
[1] = NCI Yeast Anticancer Drug Screen. Data for the mlh1 strain (AID 171);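 further: 0% = growth of vehicle-treated control cultures of the same strain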; details: S. cerevisiae mlh1 strain growth inhibition, hits give high values
Procedure, shortened: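 Inhibition values reflect reduced yeast growth in the presence of compound, referenced to vehicle controls, using a strain chosen for its alteration in DNA repair or cell cycle control.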

[2] = NCI Yeast Anticancer Drug Screen. Data for the rad18 strain (AID 177); details: S. cerevisiae rad18 mutant growth inhibition, hits give high values
Procedure, shortened: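 Steps: expose repair-mutant yeast to compound; measure growth; express as inhibition relative to vehicle control.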

[3] = NCI Yeast Anticancer Drug Screen. Data for the rad52 strain (AID 147);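 further: 0% = growth of vehicle-treated control cultures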; details: S. cerevisiae rad52 mutant growth inhibition, hits give high values
Procedure, shortened: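 Inhibition of yeast growth, referenced to vehicle controls, was the measured output for a strain with defective DNA damage repair.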

[4] = NCI Yeast Anticancer Drug Screen. Data for the wt1 strain (AID 149);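 further: 0% = growth of vehicle-treated wt1 cultures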; details: S. cerevisiae wt1 strain (SPY 50644) growth inhibition, hits give high values
Procedure, shortened: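 Compounds are added to wt1 yeast cultures. Growth is then measured. Inhibition is expressed relative to vehicle-treated controls.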

[5] = NCI Yeast Anticancer Drug Screen. Data for the rad50EPP+ strain (AID 151);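 further: 0% = growth of vehicle-treated control cultures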; details: S. cerevisiae rad50 mutant strain, hits give high values
Procedure, shortened: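 Genetically defined yeast (rad50EPP+, DNA damage repair alteration) is grown with compound, and inhibition of growth is expressed relative to vehicle-treated controls.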

[6] = NCI Yeast Anticancer Drug Screen. Data for the rad50 strain (AID 155);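 further: 0% = growth of vehicle-only cultures of the same strain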; details: S. cerevisiae rad50 strain growth inhibition, hits give high values
Procedure, shortened: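 Inhibition values express reduced yeast growth in compound-treated cultures relative to vehicle-treated controls.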

[7] = NCI Yeast Anticancer Drug Screen. Data for the mec2-1 strain (AID 157); details: S. cerevisiae mec2-1 strain, hits give high values
Procedure, shortened: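 Each compound was tested on mec2-1 yeast, a strain altered in DNA damage repair or cell cycle control. Growth inhibition is reported relative to vehicle.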

[8] = NCI Yeast Anticancer Drug Screen. Data for the rad14 strain (AID 159);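 further: 0% = growth of vehicle-treated control cultures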; details: S. cerevisiae rad14 strain growth inhibition, hits give high values
Procedure, shortened: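 A mutant yeast strain defective in DNA damage repair is treated with compound; inhibition of its growth is scored against untreated, vehicle-exposed cultures.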

[9] = NCI Yeast Anticancer Drug Screen. Data for the sgs1 mgt1 strain (AID 161);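 further: 0% = growth of cultures given vehicle only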; details: S. cerevisiae sgs1 mgt1 strain, hits give high values
Procedure, shortened: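 Genetically altered yeast, compound exposure, growth inhibition relative to vehicle.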

[10] = NCI Yeast Anticancer Drug Screen. Data for the cln2 rad14 strain (AID 165);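 further: 0% = growth equal to vehicle treated cultures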; details: S. cerevisiae cln2 rad14 strain, hits give high values
Procedure, shortened: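 Test compounds were added to cln2 rad14 yeast cultures; inhibition of growth was then determined by comparison with vehicle treatment.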

[11] = NCI Yeast Anticancer Drug Screen. Data for the bub3 strain (AID 167); details: S. cerevisiae bub3 mutant strain, hits give high values
Procedure, shortened: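 Steps: expose the mutant yeast strain to compound; grow alongside vehicle-treated cultures; measure growth; express inhibition against the vehicle cultures.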

[12] = NCI Yeast Anticancer Drug Screen. Data for the wt2 strain (AID 169);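 further: 0% = growth of vehicle-treated yeast cultures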; details: S. cerevisiae wt2 strain growth inhibition, hits give high values
Procedure, shortened: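 The panel's yeast strains carry defined changes in DNA repair or cell cycle genes. Each strain is grown with compound, and growth loss is scored relative to vehicle.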

[13] = NCI Yeast Anticancer Drug Screen. Data for the sgs1 strain (AID 173);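 further: 0% = growth of vehicle-only control cultures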; details: S. cerevisiae sgs1 mutant, hits give high values
Procedure, shortened: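 Vehicle-treated cultures served as reference for growth inhibition of a yeast strain altered in DNA damage repair or cell cycle control after compound exposure.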

[14] = NCI Yeast Anticancer Drug Screen. Data for the mlh1 rad18 strain (AID 175); details: S. cerevisiae mlh1 rad18 strain growth inhibition, hits give high values
Procedure, shortened: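 Inhibition values reflect reduced growth of mutant yeast versus vehicle-treated controls following compound exposure; the mutations affect DNA damage repair.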

[15] = at 5.0 µM (retest, dose inferred, filed as 0.5)
[16] = at 50.0 µM (retest, dose inferred, filed as 5.0)

Measured: growth inhibition

CCCCC1=NNC(=O)C1
inactive: [1]; at 1.2 µM -11% | [1]; at 3.7 µM 1% | [1]; at 11.0 µM -7% | [1]; at 33.0 µM -10% | [1]; at 100.0 µM -18% | [2]; at 1.2 µM -10% | [2]; at 3.7 µM 1% | [2]; at 11.0 µM 0% | [2]; at 33.0 µM 1% | [2]; at 100.0 µM 24%

CN(NC(=O)/C(=C/c1ccc(O)cc1)NC(=O)c1ccccc1)c1ccnc2cc(Cl)ccc12
inactive: [3]; at 1.2 µM 2% | [3]; at 3.7 µM 9% | [3]; at 11.0 µM 35% | [3]; at 33.0 µM 60% | [4]; at 1.2 µM 3% | [4]; at 3.7 µM 4% | [4]; at 11.0 µM 11% | [4]; at 33.0 µM 40% | [4]; at 100.0 µM 69% | [5]; at 1.2 µM -2% | [5]; at 3.7 µM 3% | [5]; at 11.0 µM 14% | [5]; at 33.0 µM 34% | [5]; at 100.0 µM 42% | [6]; at 1.2 µM -2% | [6]; at 3.7 µM -4% | [6]; [15] 6% | [6]; at 11.0 µM 15% | [6]; at 33.0 µM 68% | [6]; [16] 20% | [7]; at 1.2 µM 1% | [7]; at 3.7 µM 4% | [7]; [15] 15% | [7]; at 11.0 µM 12% | [7]; at 33.0 µM 44% | [7]; [16] 2% | [7]; at 50.0 µM 46.9% | [8]; at 1.2 µM 0% | [8]; at 3.7 µM 2% | [8]; at 11.0 µM 13% | [8]; at 33.0 µM 38% | [8]; at 100.0 µM 60% | [9]; [15] 9% | [9]; [16] 9% | [9]; at 50.0 µM 51.1% | [10]; [15] -3% | [10]; [16] 2% | [10]; at 50.0 µM -2.45% | [11]; at 1.2 µM -1% | [11]; at 3.7 µM 4% | [11]; [15] 21% | [11]; at 11.0 µM 16% | [11]; at 33.0 µM 43% | [11]; [16] 65% | [11]; at 50.0 µM 55.1% | [11]; at 100.0 µM 68% | [12]; at 1.2 µM -3% | [12]; at 3.7 µM -1% | [12]; at 11.0 µM 11% | [12]; at 33.0 µM 47% | [1]; at 1.2 µM 1% | [1]; at 3.7 µM 4% | [1]; at 11.0 µM 21% | [1]; at 33.0 µM 64% | [13]; at 1.2 µM 2% | [13]; at 3.7 µM 4% | [13]; at 11.0 µM 14% | [13]; at 33.0 µM 67% | [14]; [15] 1% | [14]; [16] 2% | [2]; at 1.2 µM 1% | [2]; at 3.7 µM 7% | [2]; at 11.0 µM 45%
active: [3]; at 100.0 µM 79% | [6]; at 50.0 µM 80.1% | [6]; at 100.0 µM 81% | [7]; at 100.0 µM 72% | [12]; at 100.0 µM 70% | [1]; at 100.0 µM 81% | [13]; at 100.0 µM 83% | [14]; at 50.0 µM 80.3% | [2]; at 33.0 µM 78% | [2]; at 100.0 µM 87%

CN(N=O)c1ccc(/C=C/c2ccnc3ccccc23)cc1
inactive: [3]; at 1.2 µM 2% | [3]; at 3.7 µM 9% | [3]; at 11.0 µM 35% | [4]; at 1.2 µM 0% | [4]; at 3.7 µM 2% | [4]; at 11.0 µM 8% | [4]; at 33.0 µM 20% | [4]; at 100.0 µM 57% | [5]; at 1.2 µM 7% | [5]; at 3.7 µM 26% | [5]; at 11.0 µM 68% | [6]; at 1.2 µM 5% | [6]; at 3.7 µM 14% | [6]; [15] 23% | [6]; at 11.0 µM 42% | [7]; at 1.2 µM 3% | [7]; at 3.7 µM 5% | [7]; [15] 7% | [7]; at 11.0 µM 13% | [7]; at 33.0 µM 34% | [7]; [16] 32% | [7]; at 50.0 µM 42.5% | [8]; at 1.2 µM 3% | [8]; at 3.7 µM 3% | [8]; at 11.0 µM 10% | [8]; at 33.0 µM 24% | [9]; [15] 8% | [9]; [16] 43% | [9]; at 50.0 µM 47.3% | [10]; [15] -10% | [10]; [16] 12% | [10]; at 50.0 µM 19.6% | [11]; at 1.2 µM -3% | [11]; at 3.7 µM 3% | [11]; [15] 4% | [11]; at 11.0 µM 16% | [11]; at 33.0 µM 32% | [11]; [16] 25% | [11]; at 50.0 µM 37% | [11]; at 100.0 µM 68% | [12]; at 1.2 µM -4% | [12]; at 3.7 µM 1% | [12]; at 11.0 µM 7% | [12]; at 33.0 µM 28% | [1]; at 1.2 µM 3% | [1]; at 3.7 µM 5% | [1]; at 11.0 µM 13% | [1]; at 33.0 µM 31% | [13]; at 1.2 µM -2% | [13]; at 3.7 µM 3% | [13]; at 11.0 µM 10% | [13]; at 33.0 µM 55% | [14]; [15] 3% | [14]; [16] 68% | [2]; at 1.2 µM 0% | [2]; at 3.7 µM 2% | [2]; at 11.0 µM 16% | [2]; at 33.0 µM 55%
active: [3]; at 33.0 µM 85% | [3]; at 100.0 µM 96% | [5]; at 33.0 µM 90% | [5]; at 100.0 µM 98% | [6]; at 33.0 µM 89% | [6]; [16] 87% | [6]; at 50.0 µM 95.8% | [6]; at 100.0 µM 95% | [7]; at 100.0 µM 90% | [8]; at 100.0 µM 71% | [12]; at 100.0 µM 81% | [1]; at 100.0 µM 86% | [13]; at 100.0 µM 90% | [14]; at 50.0 µM 78.6% | [2]; at 100.0 µM 91%
